# Where “and” joins values, the source holds several entries; their conditions need not be identical. Identical values can stand only once. Out of some 5,500 compounds screened, about 2,000 (36%) were called active. Not shown: some 18% with an inconclusive outcome. Rule as the data show it: active = normalized growth mostly below about 0.91 (no sharp cut-off); inconclusive = no clear call, values can overlap the other calls; inactive = mostly above about 0.92. The list shows a part of the results.
# Experiment: chemical genetic growth profiling, strain panel (AID 1159580);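 also: tested at 20 µM; growth read once vehicle control cultures reached saturation at 30 °C; 1 = growth at the plate median or of vehicle wells; lower values mean less growth of the strain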
# Conditions: S. cerevisiae deletion strains, growth OD
compound,measurement,setting,value
CC[C@@]1(O)C[C@H](O[C@H]2C[C@H](N(C)C)[C@H](O)[C@H](C)O2)c2c(cc3c(c2O)C(=O)c2c(O)ccc(O)c2C3=O)[C@H]1C(=O)OC,normalized growth,"locus YAL021C, strain ccr4, stronger effect = lower value",0.83 (active)
same,normalized growth,"locus YAL026C, strain drs2, stronger effect = lower value",0.813 (active)
same,normalized growth,"locus YAL030W, strain snc1, stronger effect = lower value",0.919 (active)
same,normalized growth,"locus YBL061C, strain skt5, stronger effect = lower value",0.875 (active)
same,normalized growth,"locus YBR009C, strain hhf1, stronger effect = lower value",0.924 (inactive)
same,normalized growth,"locus YBR021W, strain FUR4, stronger effect = lower value",0.143 (active)
same,normalized growth,"locus YBR023C, strain chs3, stronger effect = lower value",1.52 [resistant] (active)
same,normalized growth,"locus YBR171W, strain sec66, stronger effect = lower value",1.03 (inactive)
same,normalized growth,"locus YBR229C, strain ROT2, stronger effect = lower value",0.152 (active)
same,normalized growth,"locus YBR231C, strain swc5, stronger effect = lower value",0.794 (active)
same,normalized growth,"locus YBR279W, strain paf1, stronger effect = lower value",0.901 (active)
same,normalized growth,"locus YCL011C, strain gbp2, stronger effect = lower value",0.0988 (active)
same,normalized growth,"locus YCL016C, strain dcc1, stronger effect = lower value",0.893 (active)
same,normalized growth,"locus YCL029C, strain bik1, stronger effect = lower value",0.205 (active)
same,normalized growth,"locus YCL069W, strain vba3, stronger effect = lower value",0.948 (inactive)
same,normalized growth,"locus YCR088W, strain abp1, stronger effect = lower value",0.954 (inactive)
same,normalized growth,"locus YDL005C, strain med2, stronger effect = lower value",1.03 (inactive)
same,normalized growth,"locus YDL035C, strain GPR1, stronger effect = lower value",0.0755 (active)
same,normalized growth,"locus YDL040C, strain nat1, stronger effect = lower value",0.962 (inactive)
same,normalized growth,"locus YDL074C, strain BRE1, stronger effect = lower value",0.141 (active)
same,normalized growth,"locus YDL101C, strain DUN1, stronger effect = lower value",0.0945 (active)
same,normalized growth,"locus YDL134C, strain PPH21, stronger effect = lower value",0.0874 (active)
same,normalized growth,"locus YDL185W, strain tfp1, stronger effect = lower value",0.956 (inactive)
same,normalized growth,"locus YDL192W, strain arf1, stronger effect = lower value",0.106 (active)
same,normalized growth,"locus YDR001C, strain nth1, stronger effect = lower value",0.932 (inactive)
same,normalized growth,"locus YDR069C, strain doa4, stronger effect = lower value",0.68 (active)
same,normalized growth,"locus YDR101C, strain arx1, stronger effect = lower value",0.18 (active)
same,normalized growth,"locus YDR137W, strain rgp1, stronger effect = lower value",0.703 (active)
same,normalized growth,"locus YDR150W, strain NUM1, stronger effect = lower value",0.112 (active)
same,normalized growth,"locus YDR159W, strain sac3, stronger effect = lower value",0.906 (inactive)
same,normalized growth,"locus YDR162C, strain NBP2, stronger effect = lower value",0.0578 (active)
same,normalized growth,"locus YDR195W, strain ref2",1.05 (inactive)
same,normalized growth,"locus YDR297W, strain sur2, stronger effect = lower value",0.873 (active)
same,normalized growth,"locus YDR318W, strain mcm21, stronger effect = lower value",0.125 (active)
same,normalized growth,"locus YDR334W, strain swr1, stronger effect = lower value",0.816 (active)
same,normalized growth,"locus YDR335W, strain msn5, stronger effect = lower value",0.854 (active)
same,normalized growth,"locus YDR388W, stronger effect = lower value",0.0868 (active)
same,normalized growth,"locus YDR392W, strain spt3, stronger effect = lower value",0.823 (inactive)
same,normalized growth,"locus YDR502C, strain sam2, stronger effect = lower value",0.125 (active)
same,normalized growth,"locus YEL003W, strain gim4, stronger effect = lower value",0.942 (inactive)
same,normalized growth,"locus YEL037C, strain rad23, stronger effect = lower value",0.874 (active)
same,normalized growth,"locus YEL061C, strain CIN8 (second series), stronger effect = lower value",0.879 (active)
same,normalized growth,"locus YEL061C, strain CIN8, stronger effect = lower value",0.071 (active)
same,normalized growth,"locus YER015W, strain faa2, stronger effect = lower value",0.821 (active)
same,normalized growth,"locus YER016W, strain bim1, stronger effect = lower value",0.954 (inactive)
same,normalized growth,"locus YER110C, stronger effect = lower value",0.559 (active)
same,normalized growth,"locus YER111C, strain swi4, stronger effect = lower value",0.767 (active)
same,normalized growth,"locus YER155C, strain BEM2 (second series), stronger effect = lower value",0.848 (active)
same,normalized growth,"locus YER155C, strain BEM2, stronger effect = lower value",0.144 (active)
same,normalized growth,"locus YER167W, strain BCK2, stronger effect = lower value",0.0725 (active)
same,normalized growth,"locus YFR010W, strain ubp6, stronger effect = lower value",0.813 (active)
same,normalized growth,"locus YGL078C, strain dbp3, stronger effect = lower value",0.973 (inactive)
same,normalized growth,"locus YGL086W, strain mad1, stronger effect = lower value",0.281 (active)
same,normalized growth,"locus YGL167C, strain pmr1, stronger effect = lower value",0.955 (inactive)
same,normalized growth,"locus YGL173C, strain kem1, stronger effect = lower value",0.716 (active)
same,normalized growth,"locus YGL227W, strain vid30, stronger effect = lower value",1.02 (inactive)
same,normalized growth,"locus YGL240W, strain doc1, stronger effect = lower value",0.966 (inactive)
same,normalized growth,"locus YGL248W, strain PDE1, stronger effect = lower value",0.0787 (active)
same,normalized growth,"locus YGL253W, strain hxk2, stronger effect = lower value",0.86 (active)
same,normalized growth,"locus YGR078C, strain PAC10, stronger effect = lower value",0.0806 (active)
same,normalized growth,"locus YGR135W, strain pre9, stronger effect = lower value",0.0948 (active)
same,normalized growth,"locus YGR252W, strain gcn5, stronger effect = lower value",0.225 (active)
same,normalized growth,"locus YHR013C, strain ard1, stronger effect = lower value",0.935 (inactive)
same,normalized growth,"locus YHR027C, strain rpn1, stronger effect = lower value",0.812 (active)
same,normalized growth,"locus YHR030C, strain SLT2, stronger effect = lower value",0.113 (active) and 0.995 (inactive)
same,normalized growth,"locus YHR079C, strain IRE1 (second series), stronger effect = lower value",0.477 (active)
same,normalized growth,"locus YHR079C, strain IRE1, stronger effect = lower value",0.987 (inactive)
same,normalized growth,"locus YHR094C, strain hxt1, stronger effect = lower value",0.402 (active)
same,normalized growth,"locus YHR129C, strain ARP1, stronger effect = lower value",0.0918 (active)
same,normalized growth,"locus YHR142W, strain chs7, stronger effect = lower value",0.745 (active)
same,normalized growth,"locus YHR200W, strain rpn10, stronger effect = lower value",0.0997 (active)
same,normalized growth,"locus YIL066C, strain RNR3, stronger effect = lower value",0.073 (active)
same,normalized growth,"locus YIL073C, strain SPO22, stronger effect = lower value",0.134 (active)
same,normalized growth,"locus YIL125W, strain kgd1, stronger effect = lower value",0.959 (inactive)
same,normalized growth,"locus YIR030C, strain dcg1, stronger effect = lower value",0.179 (active)
same,normalized growth,"locus YJL092W, strain hpr5, stronger effect = lower value",0.905 (active)
same,normalized growth,"locus YJL095W, strain BCK1 (second series), stronger effect = lower value",0.877 (active)
same,normalized growth,"locus YJL095W, strain BCK1, stronger effect = lower value",0.121 (active) and 0.997 (inactive)
same,normalized growth,"locus YJL115W, strain asf1, stronger effect = lower value",0.947 (inactive)
same,normalized growth,"locus YJL129C, strain trk1, stronger effect = lower value",1.05 (inactive)
same,normalized growth,"locus YJL134W, strain LCB3, stronger effect = lower value",0.167 (active)
same,normalized growth,"locus YJL154C, strain vps35, stronger effect = lower value",0.929 (inactive)
same,normalized growth,"locus YJL164C, strain tpk1, stronger effect = lower value",0.832 (active)
same,normalized growth,"locus YJL166W, strain qcr8, stronger effect = lower value",0.875 (active)
same,normalized growth,"locus YJL168C, strain set2, stronger effect = lower value",0.272 (active)
same,normalized growth,"locus YJL187C, strain SWE1 (second series), stronger effect = lower value",0.0876 (active)
same,normalized growth,"locus YJR043C, strain POL32, stronger effect = lower value",0.113 (active)
